# According to ChEMBL document CHEMBL1157539, “Thousands of chemical starting points for antimalarial lead identification” (Nature, 2010):
# What was measured:
# Plasmodium falciparum [1] = test: GSK_TCMDC: Inhibition of Plasmodium falciparum 3D7 in whole red blood cells, using parasite LDH activity as an index of growth. Test compounds present at 2uM; format: functional
# Plasmodium falciparum [2] = test: GSK_TCMDC: Inhibition of Plasmodium falciparum Dd2 in whole red blood cells, using parasite LDH activity as an index of growth. Test compounds present at 2uM; format: functional
Structure (SMILES),Inhibition (Plasmodium falciparum [1]) [%],Inhibition (Plasmodium falciparum [2]) [%]
Nc1nc(N)c2c(ccc3c2ccn3Cc2ccc(Br)cc2)n1,100,98
Cl.Nc1ccncc1C(=O)NCCCCN1CCN(c2nsc3ccccc23)CC1,100,9
Cc1nc(C)c(-c2ccc(-c3ccc(F)cc3)cc2)c(O)c1Cl,96,96
CCCc1cc(Cc2cnc(N)nc2N)c2cccnc2c1OC,98,3
CCOc1cc2ncnc(Nc3ccc(OCc4c(Cl)cccc4Cl)c(OC)c3)c2cc1OCC.Cl,89,12
Cc1[nH]c(C)c(-c2ccc(Oc3ccccc3)cc2)c(=O)c1Br,96,97
CCNCCCC(C)Nc1ccnc2cc(Cl)ccc12.O=C(O)C(=O)O (stereo not drawn),100,0
CCOc1cc2ncnc(Nc3ccc(OCc4ccccc4OC)c(OC)c3)c2cc1OCC.Cl,97,52
CCOc1cc(OCC)c2ccccc2c1CNCCCCCCNCc1c(OCC)cc(OCC)c2ccccc12.CS(=O)(=O)O,100,89
